Our source for the Potency and outcome values is PubChem BioAssay (NCATS).

Records with an inconclusive call do not appear. Activity calls are given as the source filed them. Unless noted, the call rests on the fitted dose curve; in most records, active means well fitted curve in the direction sought with a large enough effect; inconclusive means small, poorly fitted or top-dose-only effect, or another doubt; inactive means no such curve, though single readings can be large; an effect the other way counts as inactive or inconclusive.

The nature of assay [1]: qHTS for differential inhibitors of proliferation of Plasmodium falciparum line GB4 (AID 1816).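 Further: parasite growth measured after 72 h incubation.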 Further: potency means the concentration at half of the fitted maximal effect. The settings on record: Potency: Plasmodium falciparum GB4 proliferation inhibition.
Assay [2] can be described thus: qHTS for differential inhibitors of proliferation of Plasmodium falciparum line 3D7 (AID 1876). Further: potency means the concentration at half of the fitted maximal effect.
Assay [3] can be described thus: qHTS for differential inhibitors of proliferation of Plasmodium falciparum line D10 (AID 1877).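 Further: parasites grown with compound for 72 h before DNA staining.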 Further: potency means the concentration at half of the fitted maximal effect.
A short description of assay [4]: qHTS for differential inhibitors of proliferation of Plasmodium falciparum line W2 (AID 1883).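 Further: parasites grown with compound for 72 h before lysis and staining.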 Further: potency means the concentration at half of the fitted maximal effect. The following applies: Potency: Plasmodium falciparum W2 proliferation inhibition. (In general: Quantitative high-throughput screening tests each substance at several concentrations.)
A short description of assay [5]: qHTS for differential inhibitors of proliferation of Plasmodium falciparum line HB3 (AID 1886).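 Further: parasites grown with compound for 72 h before SYBR Green readout.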 Further: potency means the concentration at half of the fitted maximal effect. The settings on record: Potency: Plasmodium falciparum HB3 proliferation inhibition.
Assay [6] has as its target Ferritin light chain (Equus caballus) (UniProt P02791). The experiment in a line: qHTS Validation Assay for Identification of Novel General Anesthetics (AID 2323). Further: potency means the concentration at half of the fitted maximal effect. In outline:
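Competitive displacement of profluorescent 1-aminoanthracene (1-AMA, 50% saturated solution in PBS) from 10 uM horse-spleen apoferritin. Compounds incubated 10 min at room temperature; fluorescence read at 380 nm excitation/535 nm emission, normalized to free 1-AMA and complex, fitted with four-parameter Hill equation.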

Assay [7] concerns the target ATP-dependent DNA helicase Q1 (Homo sapiens) (UniProt P46063). Kind of assay: qHTS Validation Assay for Inhibitors of RecQ-Like Dna Helicase 1 (RECQ1) (AID 2353). Further: potency means the concentration at half of the fitted maximal effect. The gist of the method:
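50 nM RECQ1T1 preincubated 15 min with compound in Tris pH 8.0 buffer with MgCl2, DTT, Tween-20 and 2.5 ug/ml poly(dI-dC); started with 200 nM TAMRA/BHQ-2 forked duplex and 2 mM ATP. Unwinding read as fluorescence (525/598 nm), two reads 2 h apart.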

Assay [8] is described as follows: qHTS for differential inhibitors of proliferation of Plasmodium falciparum line Dd2 (AID 1882). Further: nearly all actives have a fitted effect of over 65% in size. Further: potency means the concentration at half of the fitted maximal effect. The following applies: Potency: Plasmodium falciparum Dd2 proliferation inhibition. The gist of the method:
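SYBR Green I DNA fluorescence read-out, ex 485/em 535 nm. Signals were normalized to 0.29 uM artemisinin and DMSO wells, then corrected using vehicle-only plates flanking each stack. Parasite growth ran 72 h in erythrocytes before lysis.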

The nature of assay [9]: qHTS Assay for Modulators of Human Peripheral Myelin Protein 22 (PMP22) Expression/Activity (AID 1967; active means well fitted curve in the direction sought with a large enough effect in the signal ratio; the % refers to the signal ratio). The gist of the method:
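MSC80 mouse Schwann cells stably carrying Pmp22 promoter–green click beetle luciferase plus EF-alpha–red luciferase control were dosed for 24h at 37 °C. Dual-colour luminescence was filter-overlap corrected; %Activity came from green/red ratio versus untreated cells.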

Chain of ATP-dependent DNA helicase Q1 (Homo sapiens) (P46063 whole entry, looked up): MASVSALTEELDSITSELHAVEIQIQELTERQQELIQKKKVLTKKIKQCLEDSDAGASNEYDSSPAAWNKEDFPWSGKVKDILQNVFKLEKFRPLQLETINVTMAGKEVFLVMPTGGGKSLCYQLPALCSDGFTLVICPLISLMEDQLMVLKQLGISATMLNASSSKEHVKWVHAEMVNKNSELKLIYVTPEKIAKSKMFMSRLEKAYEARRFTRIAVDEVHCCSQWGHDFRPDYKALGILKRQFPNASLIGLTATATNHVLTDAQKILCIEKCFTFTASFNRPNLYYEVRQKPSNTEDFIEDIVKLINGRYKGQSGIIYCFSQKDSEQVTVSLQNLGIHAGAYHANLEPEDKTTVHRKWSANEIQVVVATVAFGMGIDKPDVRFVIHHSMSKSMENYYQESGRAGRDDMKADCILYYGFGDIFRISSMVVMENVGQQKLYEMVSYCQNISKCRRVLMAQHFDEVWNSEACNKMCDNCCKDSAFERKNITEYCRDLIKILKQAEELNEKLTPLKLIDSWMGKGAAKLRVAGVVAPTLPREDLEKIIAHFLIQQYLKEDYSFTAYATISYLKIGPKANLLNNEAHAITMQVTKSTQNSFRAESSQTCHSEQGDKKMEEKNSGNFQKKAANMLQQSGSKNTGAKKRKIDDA

Turning to `NC(=NCc1ccccc1)NC(=O)c1nc(Cl)c(N)nc1N`, the Potency in [1] is 3.16 µM (active); in assay [2], 0.562 µM (active); in assay [3], 0.891 µM (active); in [4], 5.01 µM (active); in assay [5], 1 µM (active). Also, the Potency result in [6] and in [7] was “inactive” each time.

With `CC1(C)C(=O)N(CCN2CCC(C(=O)c3ccc(F)cc3)CC2)c2ccccc21`, the Potency in assay [1] was 12.6 µM (active); in assay [2], 11.2 µM (active); in assay [4] it was 6.31 µM (active); in assay [5], 12.6 µM (active). Moreover, the Potency result in [7] was “inactive”.

`CC(=O)O[C@H]1C(=O)[C@@]2(C)C([C@H](OC(=O)c3ccccc3)[C@]3(O)C[C@H](OC(=O)[C@H](O)[C@@H](NC(=O)c4ccccc4)c4ccccc4)C(C)=C1C3(C)C)[C@]1(OC(C)=O)CO[C@@H]1C[C@@H]2O` (some centres not stated): the Potency was 1.58 µM (active) in assay [1]; 0.0708 µM (active) in assay [2]; 0.1 µM (active) in assay [3]; 0.158 µM (active) in [8]; 0.0224 µM (active) in [4]; 0.251 µM (active) in assay [5]. Moreover, the Potency result in assay [6] and in assay [7] was “inactive” each time.

For the compound `O=Nc1c(-c2c(O)[nH]c3cc(Br)ccc23)[nH]c2ccccc12`, the Potency in [1] was 2.24 µM (active); in assay [2], 2 µM (active); in assay [3] it was 3.98 µM (active); in assay [8] it was 7.94 µM (active); in [4] it was 2.24 µM (active); in [5], 2.24 µM (active). The Potency result in assay [7] was “inactive”.

For the compound `CC1(C)NC(=O)N(c2ccc([N+](=O)[O-])c(C(F)(F)F)c2)C1=O`, the Potency entry in assay [1], in assay [2], in assay [3], in [8], in [5] and in assay [6] was “inactive” in each case. The Potency entry in assay [7] was “inactive”. The compound was called inactive in [9].

On to `Nc1nc(OCc2ccccc2)c2[nH]cnc2n1`, for which the Potency entry in assay [1], in assay [2], in assay [3], in [8], in assay [5] and in assay [6] was “inactive” in each case. Moreover, the Potency result in assay [7] was “inactive”.

Take `COc1ccc2cc([C@H](C)C(=O)O)ccc2c1`: the Potency result in assay [1], in [2], in [3], in [8], in [4] and in assay [5] was “inactive” each time. The Potency result in assay [6] and in assay [7] was “inactive” in each case.

`C[C@@H](N)C1CCC(C(=O)Nc2ccncc2)CC1` (some centres not stated): the Potency result in assay [1], in assay [2], in assay [3], in [8], in [5] and in assay [6] was “inactive” throughout. Moreover, the Potency result in [7] was “inactive”. Moreover, the compound was called inactive in assay [9].

With `CC(C)c1ccc2c(c1)c(SC(C)(C)C)c(CC(C)(C)C(=O)O)n2Cc1ccc(Cl)cc1`, the Potency in [1] was 5.01 µM (active); in [2], 6.31 µM (active); in [3] it was 12.6 µM (active); in [8] it was 12.6 µM (active); in assay [4], 3.16 µM (active); in assay [5] it was 11.2 µM (active).

Turning to `O=C(CCc1ccc(O)cc1)c1c(O)cc(O)cc1O`, the values for the Potency in assay [1] and in assay [4] were 11.2 µM (active) and 14.1 µM (active), respectively. The Potency result in assay [3], in assay [6] and in assay [7] was “inactive” throughout.

`O=C(O)c1cccnc1Nc1cccc(C(F)(F)F)c1`: the Potency result in [1], in assay [2], in [3], in assay [8], in [4] and in [5] was “inactive” throughout. For the same compound, the Potency entry in assay [6] and in [7] was “inactive” each time.

For the compound `Oc1ccc(-c2nc(-c3ccc(F)cc3)c(-c3ccncc3)[nH]2)cc1`, the Potency in assay [1] is 12.6 µM (active); in assay [2], 11.2 µM (active); in assay [8], 11.2 µM (active); in [4] it was 6.31 µM (active). Also, the Potency result in assay [6] and in assay [7] was “inactive” throughout.

With `CCN(CC)C(=S)SSC(=S)N(CC)CC`, the Potency in [1] is 5.01 µM (active); in [2], 2.82 µM (active). Also, the Potency entry in assay [7] is “inactive”.

For the compound `O=C(c1ccccc1)c1ccc2n1CCC2C(=O)O` (configuration not stated), the Potency result in [1], in [2], in assay [3], in assay [8], in assay [4] and in assay [5] was “inactive” each time. The Potency result in assay [6] and in assay [7] was “inactive” in each case.

With `NNc1nncc2ccccc12`, the Potency result in assay [1], in assay [2], in [8], in assay [5], in [6] and in assay [7] was “inactive” each time.

Regarding `NCCCCNCCCN`, the Potency result in assay [1], in assay [2], in assay [3], in [8], in [4] and in assay [5] was “inactive” throughout. The Potency entry in [6] and in assay [7] was “inactive” in each case.

In the case of `C[C@H](Cc1ccc(O)c(O)c1)[C@@H](C)Cc1ccc(O)c(O)c1`, the Potency in assay [1] is 5.01 µM (active); in assay [2], 12.6 µM (active); in assay [3], 12.6 µM (active); in assay [4], 10 µM (active); in assay [5], 14.1 µM (active); in [6] it was 12.6 µM (active). For the same compound, the Potency in assay [7] is 11.2 µM (active).

As to `O=c1c(O)c(-c2ccc(O)cc2O)oc2cc(O)cc(O)c12`, the Potency entry in [1], in assay [2], in assay [3], in [8], in assay [4] and in [5] was “inactive” each time. For the same compound, the Potency result in assay [6] and in assay [7] was “inactive” in each case.

Consider `O=c1ccc2ccc(O)c(O)c2o1`, for which the Potency in assay [1] was 15.8 µM (active); in [4] it was 15.8 µM (active); in assay [5] it was 12.6 µM (active). Besides, the Potency entry in assay [6] and in assay [7] was “inactive” in each case.

Turning to `O=C1c2c(O)cc(O)cc2OC(c2ccc(O)c(O)c2)C1O` (configuration not stated), the Potency was 15.8 µM (active) in assay [1], 14.1 µM (active) in assay [2], 12.6 µM (active) in assay [4] and 15.8 µM (active) in assay [5]. In addition, the Potency entry in assay [8] and in assay [7] was “inactive” in each case.

As to `COc1ccccc1N1CCN(CCN(C(=O)C2CCCCC2)c2ccccn2)CC1`, the Potency in [5] was 11.2 µM (active).

Turning to `O=c1cc(N2CCOCC2)oc2c(-c3ccccc3)cccc12`, the Potency result in assay [5] is “inactive”.

`COc1cc2nc(N3CCN(C(=O)C4CCCO4)CC3)nc(N)c2cc1OC` (configuration not stated): the result in [9] was inactive.
